Assay results as given in PubChem BioAssay AID2685 (National Center for Advancing Translational Sciences (NCATS), 2010).
About 2,100 (0.66%) of roughly 320,000 compounds were called active. About 53% were inconclusive and are not listed. Calls follow the shape of the dose curve; as a rule, active = well fitted inhibition curve with a large enough effect in the signal ratio, with a control signal flat (not every such curve was filed as active); inconclusive = small, poorly fitted or top-dose-only effect, or effect the other way, or a change in a side signal; inactive = flat fitted curve, though single readings scatter; the % refers to the signal ratio. The full list was thinned out, with actives kept by preference.

assay: qHTS Assay for Lipid Storage Modulators in Drosophila S3 Cells; conditions: BODIPY lipid droplet fluorescence, 18-24 h, cells fed with added oleic acid; cell number change: measured here: cell count max response; series mostly up to 46.1 µM; lipid storage change, negative = inhibition: at the top concentration;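 as to cell number change: cells counted by Cell Tracker Red CMTPX staining in the red channel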; as to lipid storage change, negative = inhibition: % is scaled to controls: 0 for no effect and ±100 for the full control effect
Text: NIH Molecular Libraries Probe Production Centers Network [MLPCN] NIH Chemical Genomics Center [NCGC] MLPCN Grant: 1 R03 MH085686-01 Assay Submitter (PI): Beller, Mathias; Max-Planck-Institut fur Biophysikalische Chemie NCGC Assay Overview: Storing lipids as a reservoir for energy or the anabolism of elementary metabolites is a common feature of probably all cells and is conserved from bacteria to humans. The universal cellular lipid storage organelle is the so-called lipid storage droplet (LD). Although ubiquitous, LDs share a simple structure composed of a hydrophobic core that harbors the storage lipids, which is shielded by a droplet-specific phospholipid monolayer to which proteins are attached. The current model of LD biogenesis involves an incorporation of the lipid core into the membrane leaflets of the endoplasmic reticulum (ER) followed by a subsequent budding-like maturation of a LD, which ultimately pinches off. Once released, LD volume can increase by localized lipogenesis or fusion of existing droplet. Storage lipids are re-mobilized enzymatically by lipase activity. Lipase regulation in the adipocyte is heavily studied and involves multiple components including catecholamine signaling, the LD-associated proteins Perilipin and comparative gene identification (CGI-58) and at least two lipases named hormone sensitive lipase (HSL) and adipocyte triglyceride lipase (ATGL). LD regulation outside of the adipocyte is poorly understood and only few components are known. However, there is an urgent need to learn more about ectopic fat depots as mislocalized storage of lipids, for example in the liver or muscle, is an eminent health problem associated with insulin resistance or the metabolic syndrome. We developed a laser-scanning cytometer assay to enable 1,536-well screening and combined the results of the small molecules screen with an RNAi database based on lipid storage.
Triacsin C (Sigma-Aldrich T-4540), an inhibitor of long-chain fatty acyl CoA synthetase that blocks synthesis of triglycerides, was used as a positive control for lipid under-storage. A total of 23 nL of compound solution of different concentrations were transferred to the assay plates using a Kalypsys pin tool equipped with a 1,536-pin array containing 10-nL slotted pins (FP1S10, 0.457-mm diameter, 50.8 mm long; V&P Scientific). One microliter of oleic acid (400 uM) was added, and the plate was lidded with stainless steel rubber gasket lined lids containing pinholes. […] Fluorescence was detected by excitation of the fluorophores with a 488-nm laser on an Acumen Explorer (TTP Lab Tech). The total intensity in channel 2 (500-530 nm) reflected lipid droplet accumulation. Cells were detected using channel 3 (575-640 nm) with 5-um width and 100-um depth filters. The ratio of the number of objects in PMT channel 2 over the number of objects in PMT channel 3 was also calculated. Percent activity was computed relative to an internal control (100% inhibited lipid droplet deposition due to the presence of 20 uM Triacsin C), which was added to 32 wells/plate.
Potency is read from the fitted curve at half-maximal effect.

Compound	lipid storage change, negative = inhibition	cell number change	Potency
Cc1ccc(S(=O)(=O)N(C)/N=C/c2ccc(N(C)C)cc2)cc1	7.16% (inactive)	12.7%	–
CC(=O)c1ccc(S(=O)(=O)NC2CCSc3ccccc32)cc1 (centres undefined)	34% (inactive)	11.1%	–
CCOc1c(N2CC(C)OC(C)C2)c(=O)c1=O (centres undefined)	-2.8% (inactive)	-16.5%	–
CC1=CC2=NC(=O)/C(=C\c3ccc(-c4ccc(Cl)cc4)o3)C(=N)N2O1	-14% (inactive)	5.59%	–
Cn1nnnc1SCCNCc1cc(Cl)ccc1OCc1ccccc1	–	3.31%	5.8 µM (active)
O=C(CC(NC(=O)c1ccccc1Cl)c1ccccc1)NCCc1ccc(Cl)cc1 (centres undefined)	5.66% (inactive)	10.1%	–
COc1ccccc1NC(=O)NN1CCCCC1	–	17.6%	0.58 µM (active)
O=C(CN1CCC(O)CC1)N1c2ccccc2C=Cc2ccccc21	-0.597% (inactive)	5.26%	–
Cc1cc(C(=O)N/N=C/c2ccc(-c3cccc(Cl)c3Cl)o2)n[nH]1	2.75% (inactive)	-7.33%	–
COCCN(C(=O)CCC(=O)Nc1nccs1)C(C(=O)NC(C)(C)C)c1ccc(F)cc1 (centres undefined)	-2.68% (inactive)	9.66%	–
Cc1cccc(N(CC(=O)Nc2ccccc2F)S(C)(=O)=O)c1	–	–	6.51 µM (active)
N#C/C(=C/c1ccccc1)C(=O)NCc1ccccc1	–	18.6%	2.59 µM (active)
CCOC(=O)C1=C(C)N=c2s/c(=C\c3ccc(OCC(=O)O)cc3)c(=O)n2C1c1ccccc1 (centres undefined)	-20.2% (inactive)	–	–
COCCN(C(=S)Nc1ccccc1OC)C(C)c1cccs1 (centres undefined)	18.6% (inactive)	10.3%	–
CC(C)(C)C(=O)NCCN1C(=O)S/C(=C\c2ccc([N+](=O)[O-])cc2)C1=O	–	-4.32%	11.6 µM (active)
CSC(=NC1CCCCC1)NS(=O)(=O)c1ccccc1	-23.2% (inactive)	–	–
Cc1ccc(OCC(=O)Nc2cccc(-c3nnc(-c4ccccc4)o3)c2)cc1	-1.29% (inactive)	1.35%	–
COc1ccc(C=O)cc1Oc1nc(Cl)ncc1F	21.6% (inactive)	5.61%	–
COc1ccc2c(c1)c(/C=C/c1cc[n+](C)cc1)cn2C	-25.3% (inactive)	–	–
C#CCOc1ccc(C2C3=C(CC(C)(C)CC3=O)N(CC(=O)O)C3=C2C(=O)CC(C)(C)C3)cc1	-19.8% (inactive)	-0.525%	–
NC(=O)CSc1cn(CCNC(=O)c2cccs2)c2ccccc12	11.3% (inactive)	22.5%	–
O=C(CS(=O)c1ccccc1[N+](=O)[O-])Oc1ccc(Br)cc1 (centres undefined)	3.04% (inactive)	2.35%	–
CCn1cnc2c1c(=O)n(CC(=O)OC(C)C(N)=O)c(=O)n2Cc1ccccc1 (centres undefined)	-5.23% (inactive)	10.8%	–
C=CCNc1nc2c(c(=O)[nH]c(=O)n2C)n1CC(O)COc1ccc2ccccc2c1 (centres undefined)	9.91% (inactive)	-2.59%	–
